# Test results published in PubChem BioAssay (EPA / NIEHS).
# Inconclusive results are not listed. A structure can be active in one record and inactive in another. Activity calls are given as the source filed them. The calls were made as follows: active = hit-call score of the fitted dose curve at least 0.9, where 1 is the maximum; inconclusive = response in the unintended direction; inactive = score below 0.9.
# Biological target: Estrogen receptor (Homo sapiens) (UniProt P03372)
# Test: OT_ER_ERaERa_0480: Odyssey Thera (OT) 8-hour HEK293T Protein-Complementation Assay for Estrogen Receptor-alpha/-alpha Homodimer (AID 2283351);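 also: rise in fluorescence from reassembled reporter fragments on ERα LBD homodimer in nucleus or whole cell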
# Method: OT_ER_ERaERa_0480 is a cell-based assay that uses HEK293T, a human kidney cell line, with measurements taken at 8 hours after chemical dosing in a 384-well plate.OT_ER_ERaERa_0480 is one of one assay component(s) measured or calculated from the OT_ER_ERaERa_0480 assay. It is designed to make measurements of protein fragment complementation, a form of binding reporter, as detected with fluorescence intensity signals by Protein-fragment Complementation technology.Data from the assay component OT_ER_ERaERa_0480 was analyzed into 1 assay endpoint. This assay endpoint, OT_ER_ERaERa_0480, was analyzed in the positive analysis fitting direction relative to DMSO as the negative control and baseline of activity. Using a type of binding reporter, measures of receptor for gain-of-signal activity can be used to understand the binding at the pathway-level as they relate to the gene ESR1. Furthermore, this assay endpoint can be referred to as a primary readout, because the performed assay has only produced 1 assay endpoint. To generalize the intended target to other relatable targets, this assay endpoint is annotated to the nuclear receptor intended target family, where the subfamily is steroidal.
# Protein-fragment complementation assay, or PCA, is a method for the identification and quantification of protein-protein interactions. In the PCA, the proteins of interest ("bait" and "prey") are each covalently linked to fragments of a third protein (e.g. DHFR, which acts as a "reporter"). Interaction between the bait and the prey proteins brings the fragments of the reporter protein in close proximity to allow them to form a functional reporter protein whose activity can be measured. The OT ER alpha / ER alpha assay is a homodimer PCA of the ligand binding domain (amino acids 310-547) of human ER alpha stably expressed in HEK293T cells. […] Fluorescent signal in the basal state of the assay is very low and is primarily punctuate and cytoplasmic. Modulation of this assay is quantified as an increase in mean fluorescence intensity in the nucleus (for agonists) or in the nucleus and cytoplasm (antagonists) relative to vehicle controls, and can be quantified on a high content imaging device or a laser scanning cytometer. The latter instrument is favored for this assay because of the rapid mode of data acquisition, the ability to acquire data from the entire cell population in a well (as opposed to a fraction of the well on the high content devices) and the larger dynamic range typically achieved with this instrument. To assess sensitivity of the ER alpha/ER alpha LBD assay to ligand, cells were treated with the ER agonist 17 beta-estradiol (E2) in 10-point concentration- response format for 8 hours and monitored response on a laser scanning plate cytometer (Acumen eX3; TTP Lab Tech).
# Sequence of Estrogen receptor (Homo sapiens) (P03372 whole entry, looked up, the tested form may be a part): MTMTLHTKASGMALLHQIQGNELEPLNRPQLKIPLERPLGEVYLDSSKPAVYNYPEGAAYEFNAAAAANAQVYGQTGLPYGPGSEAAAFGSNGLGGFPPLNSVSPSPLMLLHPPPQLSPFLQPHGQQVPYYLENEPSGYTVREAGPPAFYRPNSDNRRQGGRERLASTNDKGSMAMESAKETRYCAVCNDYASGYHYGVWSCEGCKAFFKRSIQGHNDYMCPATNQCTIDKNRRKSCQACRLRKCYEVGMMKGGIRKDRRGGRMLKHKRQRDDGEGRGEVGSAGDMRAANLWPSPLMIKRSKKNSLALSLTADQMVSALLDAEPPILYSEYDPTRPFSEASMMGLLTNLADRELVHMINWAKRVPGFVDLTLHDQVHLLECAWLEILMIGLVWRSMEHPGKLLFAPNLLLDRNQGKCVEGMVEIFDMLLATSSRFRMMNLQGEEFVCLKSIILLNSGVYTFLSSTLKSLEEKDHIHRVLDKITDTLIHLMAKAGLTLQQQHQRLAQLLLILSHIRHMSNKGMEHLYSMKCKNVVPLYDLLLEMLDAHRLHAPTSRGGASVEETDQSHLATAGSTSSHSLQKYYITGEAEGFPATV
SMILES,outcome,AC50
CC(C)(C)CC(C)(C)c1ccc(O)c(-n2nc3ccccc3n2)c1,inactive,–
Oc1cccc(O)c1,inactive,–
CC(=O)CC(C)(C)O,inactive,–
Cc1ccc(S(=O)(=O)O)c(C)c1,inactive,–
CN(C)C=O,inactive,–
CCCCCCCCCCCCCC[N+](C)(C)C,inactive,–
CCCCCCCCOC(=O)CCCCCCCCC(=O)OCCCCCCCC,inactive,–
OC1CCC(C2CCCCC2)CC1 (stereo not given),inactive,81.9 µM (active)
C[C@@H]1C[C@H]2[C@@H]3CCC4=CC(=O)C=C[C@]4(C)[C@@]3(F)[C@@H](O)C[C@]2(C)[C@@]1(O)C(=O)COP(=O)(O)O,inactive,–
CCC(C)(C)C1CCC(O)CC1 (stereo not given),inactive,59.3 µM (active)
CCCCC(CC)COC(=O)CCCCC(=O)OCC(CC)CCCC (stereo not given),inactive,–
COCC(C)O (stereo not given),inactive,–
NC(=O)N1C(=O)C(C(=O)c2cc(Cl)cs2)c2cc(F)c(Cl)cc21 (stereo not given),inactive,–
c1ccc2c(c1)ccc1ccccc12,inactive,–
CCCCCCCCCCCCCCCS(=O)(=O)Oc1ccccc1,inactive,–
CC1=C(/C=C/C(C)=C/C=C/C(C)=C/C(=O)O)C(C)(C)CCC1,inactive,–
c1ccc2cc3c(ccc4ccccc43)cc2c1,inactive,–
OCCC(F)(F)C(F)(F)C(F)(F)C(F)(F)C(F)(F)C(F)(F)F,inactive,–
CCN(CC)CCNc1ccc(CNC=O)c2sc3ccc(OC)cc3c(=O)c12,inactive,–

SMILES,outcome,AC50
c1ccc2c(c1)Cc1ccccc1-2,inactive,–
CC(=O)NC1(c2cccc(F)c2)CCN(CC[C@@]2(c3ccc(Cl)c(Cl)c3)CN(c3ccccc3)C(=O)CO2)CC1,inactive,–
COc1ccc([N+](=O)[O-])cc1N,inactive,–
CCCCCCC(=O)O,inactive,–
Cc1cc(CCN2CCN(c3nsc4ccccc34)CC2)cc2c1NC(=O)CC2(C)C,inactive,–
N#C[C@@H]1CC(F)(F)CN1C(=O)CNC1CC2CCC(C1)N2c1ncccn1 (stereo not given in full),inactive,–
ClC1=C(Cl)C(Cl)(Cl)C(Cl)=C1Cl,inactive,–
CN1CCN(c2ccccc2/C=C2\SCCN(c3ccc(Cl)c(Cl)c3)C2=O)CC1,inactive,–
Cc1cc(C)c(O)c(C)c1,inactive,–
COC(=O)CCCCC(=O)OC,inactive,–
CCCCC(CC)COC(=O)CCCCC(=O)OCc1ccccc1 (stereo not given),inactive,–
CC(C)(C)c1ccc(O)c(C(C)(C)C)c1,inactive,–
O=[N+]([O-])c1ccc(O)cc1,inactive,–
CC(C)(C)c1cc(C(C)(C)C)c(O)c(C(C)(C)C)c1,inactive,–
NC(=O)N(O)[C@@H]1C=C[C@H](Oc2cccc(Oc3ccc(F)cc3)c2)C1,inactive,–
CCCCCCCC(=O)O,inactive,–
Oc1cc2ccccc2c2ccccc12,inactive,–
CC[C@H](C)[C@@H](C(=O)O)n1sc2ccccc2c1=O,inactive,–
C#C[C@]1(O)CC[C@H]2[C@@H]3CCC4=CC(=O)CC[C@@H]4[C@H]3CC[C@@]21C,inactive,–
